CYP2C9 act – human CYP2C9 activators, primary screen, biochemical, luminescence; recombinant CYP2C9, luciferin-H conversion; hits give high values; factor 1 = untreated enzyme, 0 = blocked; AID 1024, 2008; Cytochrome P450 2C9 (Homo sapiens), P11712; actives 1.4% (n = 96,000); activation factor at 5 µM;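 active = activation factor of 2 or more for CYP2C9 at a 5 µM dose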;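 also: 0 = sulfaphenazole-blocked wells and 1 = vehicle-only wells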
Target sequence (P11712 whole entry, looked up): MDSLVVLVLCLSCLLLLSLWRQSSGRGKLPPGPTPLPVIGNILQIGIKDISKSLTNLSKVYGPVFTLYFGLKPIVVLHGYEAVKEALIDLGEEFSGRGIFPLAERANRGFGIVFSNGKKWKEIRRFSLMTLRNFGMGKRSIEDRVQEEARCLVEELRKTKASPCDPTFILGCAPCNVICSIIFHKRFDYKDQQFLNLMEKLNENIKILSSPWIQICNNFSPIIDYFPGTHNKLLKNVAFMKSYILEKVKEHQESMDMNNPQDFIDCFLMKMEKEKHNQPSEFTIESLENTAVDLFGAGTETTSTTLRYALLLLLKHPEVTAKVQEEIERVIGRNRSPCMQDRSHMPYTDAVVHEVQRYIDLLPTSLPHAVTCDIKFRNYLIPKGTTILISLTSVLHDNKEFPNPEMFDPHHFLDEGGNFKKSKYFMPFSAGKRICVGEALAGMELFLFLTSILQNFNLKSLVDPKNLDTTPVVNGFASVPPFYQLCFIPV
CYP2C9 inhib – blockers of cytochrome P450 2C9 activity – biochemical, luminescence, ADME assay, primary screen; CYP2C9 Supersomes, luciferin-H conversion; AID 777, 2007; actives 20% (n = 96,000); inhibition, % at 5 µM; P11712;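 active = blocking of liver enzyme CYP2C9 beyond about 50% at 5 µM, limit read from the data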
sEH inhibitor – soluble epoxide hydrolase inhibitors, primary screen, biochemical, human sEH; inhibition, % at 2 µM; recombinant human sEH enzymatic activity assay; actives 0.34% (n = 91,000); AID 707, 2007; in the data active = inhibition above about 80%
sEH activator – soluble epoxide hydrolase activators, primary screen, biochemical, human sEH. Bifunctional epoxide hydrolase 2 (Homo sapiens), P34913. purified human sEH enzymatic activity, activator screen. activation, % at 2 µM. actives 0.04% (n = 91,000). AID 717, 2007; in the data active = activation above about 37%
CYP2C19 activ – human CYP2C19 activators, primary screen, biochemical, luminescence; 96,000 tested, under 10 active; activation factor at 5 µM; recombinant CYP2C19, luciferin-H EGE luminescence; hits give high values; 0 = fully inhibited enzyme, 1 = untreated enzyme; Cytochrome P450 2C19 (Homo sapiens), P33261;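 active = activation factor of at least 2 at 5 µM in the primary screen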;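 also: 0 = wells with 2.5 mM tranylcypromine and 1 = vehicle-only wells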
CYP2C19 inh – blockers of cytochrome P450 2C19 activity – biochemical, luminescence, ADME assay, primary screen; P33261; CYP2C19 Supersomes, luciferin-H EGE luminescence, 30 min; inhibition, % at 5 µM; actives 21% (n = 96,000); AID 778, 2007;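 active = CYP2C19 inhibition above a set limit at 5 µM in the primary screen, cut at about 50% in these data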;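 also: plate controls were negative control wells for no effect and 2.5 mM tranylcypromine positive control for full effect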
* = called active by the depositor; nt = no result given. Most compounds without a hit are left out; they make up all but 27% or so of the library.

SMILES	CYP2C9 act	CYP2C9 inhib	sEH inhibitor	sEH activator	CYP2C19 activ	CYP2C19 inh
Cc1cccc(NS(=O)(=O)c2cc(C(=O)N3CCc4ccccc4C3)ccc2Cl)c1C	0.4	58*	11	-9	0.6	36
Cn1c(=Nc2ccccc2)sc2ccccc21	0.6	41	8	-7	0.2	81*
O=C(NCc1ccco1)c1cnc2n(c1=O)CCS2	0.9	7	-7	6	0.9	7
CCc1cc(C)cc(OCCNC(=O)c2ncn[nH]2)c1	1.7	-66	-5	10	0.5	49
CCOc1ccc(NCC(=O)Nc2ccc(Cl)cc2C)cc1	nt	nt	17	-15	nt	nt
CCCC(=Nc1ccccc1)C1=C(O)C(C(=O)OC)C(C)(C)CC1=O (centres undefined)	0.5	45	14	-17	0.3	69*
CCN(CC)c1cccc(OCC(=O)N(C)CCC#N)c1	1.1	-7	8	-7	1.1	-11
O=C(NC1CS(=O)(=O)CC1NCc1ccccc1)c1ccccc1 (centres undefined)	1.1	-7	nt	nt	0.7	34
N#C/C(=C1/CCCCCN1)c1nnc2n1CCCCC2	1	-4	-3	4	1	2
CNC(=O)CN(C1CCCCC1)S(=O)(=O)c1ccc(F)cc1	0.6	42	-5	11	0.3	66*
OC(CNC1CCCCC1)CN1CCN(CC(O)CNC2CCCCC2)CC1 (centres undefined)	1	-4	nt	nt	1	2
Cc1ccccc1OCCn1cc(/C(N)=N/O)c2ccccc21	0.8	23	-10	10	0.3	67*
CC(=O)Nc1ccc2[nH]c3ccccc3c2c1	0.9	10	-8	5	0.3	73*
Cc1nc2nc(NCc3cccs3)nn2c(C)c1Cl	0.9	10	-11	8	1	-3
CCOC(=O)COc1ccc(S(=O)(=O)NCc2ccco2)cc1	0.6	42	-5	5	0.3	73*
O=C(NCCc1ccncc1)C12CC3CC(CC(C3)C1)C2	0.8	25	8	-6	0.1	94*
CC(=O)C1=C(C)Nc2ncnn2C1c1ccccc1OCc1ccccc1 (centres undefined)	0.8	24	-4	8	0.5	54*
C=CCOC(=O)c1cc(-c2ccc(/C=C3\C(=O)NC(=O)C(C#N)=C3C)o2)ccc1Cl	0.4	61*	-9	7	0.8	24
c1ccc(OCc2nn3c(-c4ccccn4)nnc3s2)cc1	0.7	29	nt	nt	0.6	44
C=CCOC(=O)C1C(=O)CC(C)(O)C(C(=O)OCC=C)C1c1ccc(OC)cc1 (centres undefined)	0.8	20	6	-2	0.5	52*
COc1ccc(/C=C/c2c([N+](=O)[O-])c(=O)n(C)c(=O)n2C)cc1O	0.5	53*	-12	15	0.9	10
CCOC(=O)N1CCC(N2Cc3cccc(C(=O)Nc4ccc(F)cc4)c3C2=O)CC1	0.1	90*	11	-8	0.6	44
O=C(C1CC(c2ccc(F)cc2)=NO1)N1CCCCC1 (centres undefined)	nt	nt	-7	10	nt	nt
CC(C)(C)NC(=O)CSC(=Nc1ccc(F)cc1)NC#N	0.6	41	nt	nt	0.3	72*
COCCNC(=O)c1ccc2c(=O)n(Cc3ccco3)c(SCC(=O)NC3CCCC3)nc2c1	0.2	81*	7	-5	0.5	52*
SMILES	CYP2C9 act	CYP2C9 inhib	sEH inhibitor	sEH activator	CYP2C19 activ	CYP2C19 inh
Cc1ccnc(NC(=O)CN(C)S(=O)(=O)c2cccc3nsnc23)c1	0.2	77*	-14	16	0.8	21
CCCCN(C(=O)NC(=O)Nc1nc2ccc(OC)cc2s1)S(C)(=O)=O	0.8	16	2	-2	1	3
O=[N+]([O-])c1ccc(N2CCN(S(=O)(=O)Cc3ccccc3)CC2)cc1N1CCOCC1	0.5	53*	-2	2	0.4	56*
CCOc1ccccc1NS(=O)(=O)c1cccc2nsnc12	0.7	29	-7	4	0.1	91*
Nc1nc2nc(-c3ccccc3)cc(=O)n2[nH]1	1	1	-10	6	0.9	12
CCOC(=O)CSc1cc(=O)n(C)c2cc(Cl)ccc12	0.5	51*	10	-11	0.4	64*
COc1ccc(-c2n[nH]c(=S)n2Cc2ccco2)cc1	0.7	33	4	-2	1	-3
Cc1cc(C(=O)OCCN2C(=O)c3ccccc3C2=O)c2ccccc2n1	0.2	75*	nt	nt	0.3	68*
COc1ccc(NC(=S)NCC2CCCO2)c(OC)c1 (centres undefined)	1.1	-7	3	-4	0.4	56*
CCn1c(SCC(=O)c2ccccc2)nnc1-c1ccoc1C	0.5	54*	-13	10	0	97*
CC1=C(C(=O)OC(C)(C)C)C(c2ccco2)C(C#N)=C(N)O1 (centres undefined)	0.5	52*	-6	4	0.1	93*
C=CCNc1nc(-c2ccc(OC)cc2OC)cs1	1.1	-8	-3	4	0.4	57*
CCOC(=O)C1=C(O)/C(=C/c2ccc(CNC(=O)C(=O)Nc3ccc(C)cc3)o2)N=C1C	0.1	90*	13	-16	0.3	66*
CC1(C)CC2(CCO1)OC(=O)CC2C(=O)Nc1cccc2ccccc12 (centres undefined)	0.8	21	2	-1	0.6	39
O=C(Cc1ccccc1)Nc1ccc(N2CCN(Cc3ccccc3F)CC2)cc1	0.7	26	36	-36	0.8	22
CCCCn1c(SCC(=O)N2CCCCC2)nc2cc(S(N)(=O)=O)ccc21	0.8	24	5	-6	0.9	9
O=C(CSc1nnc(Cc2ccccc2)n1-c1ccc(Cl)cc1)N1CCOCC1	1	1	-1	5	0.9	8
